Test results published in PubChem BioAssay (NCATS).
Results filed as inconclusive are left out. Where a call stands in place of a potency, no number is given. Calls of active or inactive are those of the source. Calls follow the shape of the dose curve; as a rule, active = well fitted inhibition curve with a large enough effect; inconclusive = small, poorly fitted or top-dose-only effect; inactive = flat fitted curve, though single readings scatter.
Potency is read from the fitted curve at half-maximal effect.

What follows are molecules tested on CP201 (assay: qHTS profiling for inhibitors of Plasmodium falciparum proliferation (AID 504749; also: nearly all actives have a fitted effect of over 60% in size)). Settings: P. falciparum in erythrocytes, SYBR Green DNA, 72 h; series mostly up to 28.7 µM.
Method in brief: (§1)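 Quantitative HTS: compounds pinned into medium, infected erythrocytes added (0.3% parasitemia, 2.5% hematocrit), 72 h culture at 37 C under 5% CO2. Saponin/Triton lysis with SYBR Green I, overnight RT, then fluorescence read.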
For `CC/C=C\C/C=C\C/C=C\C/C=C\C/C=C\C/C=C\CCC(=O)O`, the Potency was “inactive”.
In the case of `O=C(O)/C=C/c1ccccc1`, the Potency is reported as “inactive”.
`CC(=O)Oc1cccc(C(=O)O)c1OC(C)=O` was tested, and the Potency was “inactive”.
In the case of `CC(CNC(=O)c1cccnc1)NC(=O)c1cccnc1` (stereo not drawn), the Potency is reported as “inactive”.
For `CN=C1C=CC(=C(c2ccc(N(C)C)cc2)c2ccc(N(C)C)cc2)C=C1`, the Potency was 1200 nM (active).
`CC/C(=C(/CC)c1ccc(OP(=O)(O)O)cc1)c1ccc(OP(=O)(O)O)cc1` was tested, and the Potency was “inactive”.
`ClC(Cl)Cl` was tested, and the Potency was “inactive”.
With `CCCCCCCCCCCCCCCCCC[N+](C)(C)CCC[Si](OC)(OC)OC` the Potency was “inactive”.
With `Oc1cc(O)cc(O)c1` the Potency was “inactive”.
In the case of `CC(=O)Nc1c(I)c(C(=O)O)c(I)c(N(C)C(C)=O)c1I`, the Potency is reported as “inactive”.
With `CC(C)CCC[C@@H](C)[C@H]1CC[C@H]2[C@@H]3CC=C4C[C@@H](O)CC[C@]4(C)[C@H]3CC[C@]12C` the Potency was “inactive”.
`CCCCCCCCCCCCOCCCN` was tested, and the Potency was “inactive”.
For `CC(C)(C)c1ccc2c(S(=O)(=O)O)c(C(C)(C)C)ccc2c1`, the Potency was “inactive”.
In the case of `CCSc1ccc2c(c1)N(CCCN1CCN(C)CC1)c1ccccc1S2`, the Potency is reported as “inactive”.
With `c1ccc(-n2cnnn2)cc1` the Potency was “inactive”.
With `CN1CCC(OC(=O)C(Oc2ccc(Cl)cc2)Oc2ccc(Cl)cc2)CC1` the Potency was “inactive”.
`CC(C)Cc1ccc([C@@H](C)C(=O)NS(C)(=O)=O)cc1` was tested, and the Potency was “inactive”.
`CCCc1ccc(C(=O)O)cc1` was tested, and the Potency was “inactive”.
`CNC(=O)c1c(I)c(C(=O)NCC(=O)Nc2c(I)c(C(=O)O)c(I)c(C(=O)NCCO)c2I)c(I)c(N(C)C(C)=O)c1I` was tested, and the Potency was “inactive”.
For `CC1CC(O)CC(C)(C)C1` (stereo not drawn), the Potency was “inactive”.
`C=Cc1ccc(S(=O)(=O)O)cc1` was tested, and the Potency was “inactive”.
For `OCC1(CO)COC(C(Cl)(Cl)Cl)OC1`, the Potency was “inactive”.
For `CC(C)(C)CC(C)(C)c1cc(Cc2cc(C(C)(C)CC(C)(C)C)cc(-n3nc4ccccc4n3)c2O)c(O)c(-n2nc3ccccc3n2)c1`, the Potency was “inactive”.
`O=C(O)c1ccc(OCCn2ccnc2)cc1` was tested, and the Potency was “inactive”.
For `CC(C)c1ncc([N+](=O)[O-])n1C`, the Potency was “inactive”.
With `CN1c2c(nc(N)[nH]c2=O)NCC1CNc1ccc(C(=O)NC(CCC(=O)O)C(=O)O)cc1` (stereo not drawn) the Potency was “inactive”.
For `N=C(N)n1cccn1`, the Potency was “inactive”.
`N[C@H](CC(=O)O)C(=O)O` was tested, and the Potency was “inactive”.
`NCC(O)CC(=O)O` (stereo not drawn) was tested, and the Potency was “inactive”.
`CCN(CC)C(=O)c1cccnc1` was tested, and the Potency was “inactive”.
`CCOC(C)OCC` was tested, and the Potency was “inactive”.
`FCOC(C(F)(F)F)C(F)(F)F` was tested, and the Potency was “inactive”.
For `CN[C@@H]1[C@H](O[C@H]2[C@H](O[C@H]3[C@H](O)[C@@H](O)[C@H](N=C(N)N)[C@@H](O)[C@@H]3N=C(N)N)O[C@@H](C)[C@]2(O)C=O)O[C@@H](CO)[C@H](O)[C@H]1O`, the Potency was “inactive”.
With `CC(C)[C@@H](N)C(=O)O` the Potency was “inactive”.
In the case of `O=C(O)COc1ccc(CCNS(=O)(=O)c2ccccc2)s1`, the Potency is reported as “inactive”.
For `CC(=O)Nc1ccc(OC(=O)c2ccccc2O)cc1`, the Potency was “inactive”.
With `CC(C)O` the Potency was “inactive”.
In the case of `C=CC[C@@H]1/C=C(\C)C[C@H](C)C[C@H](OC)[C@H]2O[C@@](O)(C(=O)C(=O)N3CCCC[C@H]3C(=O)O[C@H](/C(C)=C/[C@@H]3CC[C@@H](O)[C@H](OC)C3)[C@H](C)[C@@H](O)CC1=O)[C@H](C)C[C@@H]2OC`, the Potency is reported as 5360 nM (active).
With `Cc1cc(=O)c(C(=O)N[C@@H](C(=O)N[C@@H]2C(=O)N3C(C(=O)O)=C(CSc4nnnn4C)CS[C@H]23)c2ccc(O)cc2)c[nH]1` the Potency was “inactive”.

These molecules were tested on CP203 in the same assay as above. Settings: P. falciparum in erythrocytes, SYBR Green DNA, 72 h; series mostly up to 28.7 µM.
Method in brief: as §1
For `CC/C=C\C/C=C\C/C=C\C/C=C\C/C=C\C/C=C\CCC(=O)O`, the Potency was “inactive”.
In the case of `O=C(O)/C=C/c1ccccc1`, the Potency is reported as “inactive”.
In the case of `CC(=O)Oc1cccc(C(=O)O)c1OC(C)=O`, the Potency is reported as “inactive”.
For `CC(CNC(=O)c1cccnc1)NC(=O)c1cccnc1` (stereo not drawn), the Potency was “inactive”.
With `CN=C1C=CC(=C(c2ccc(N(C)C)cc2)c2ccc(N(C)C)cc2)C=C1` the Potency was 1200 nM (active).
For `CC/C(=C(/CC)c1ccc(OP(=O)(O)O)cc1)c1ccc(OP(=O)(O)O)cc1`, the Potency was “inactive”.
In the case of `ClC(Cl)Cl`, the Potency is reported as “inactive”.
In the case of `CCCCCCCCCCCCCCCCCC[N+](C)(C)CCC[Si](OC)(OC)OC`, the Potency is reported as “inactive”.
For `Oc1cc(O)cc(O)c1`, the Potency was “inactive”.
For `CC(=O)Nc1c(I)c(C(=O)O)c(I)c(N(C)C(C)=O)c1I`, the Potency was “inactive”.
In the case of `CC(C)CCC[C@@H](C)[C@H]1CC[C@H]2[C@@H]3CC=C4C[C@@H](O)CC[C@]4(C)[C@H]3CC[C@]12C`, the Potency is reported as “inactive”.
`CCCCCCCCCCCCOCCCN` was tested, and the Potency was “inactive”.
In the case of `CC(C)(C)c1ccc2c(S(=O)(=O)O)c(C(C)(C)C)ccc2c1`, the Potency is reported as “inactive”.
With `CCSc1ccc2c(c1)N(CCCN1CCN(C)CC1)c1ccccc1S2` the Potency was “inactive”.
`c1ccc(-n2cnnn2)cc1` was tested, and the Potency was “inactive”.
`CN1CCC(OC(=O)C(Oc2ccc(Cl)cc2)Oc2ccc(Cl)cc2)CC1` was tested, and the Potency was “inactive”.
In the case of `CC(C)Cc1ccc([C@@H](C)C(=O)NS(C)(=O)=O)cc1`, the Potency is reported as “inactive”.
With `CCCc1ccc(C(=O)O)cc1` the Potency was “inactive”.
`CNC(=O)c1c(I)c(C(=O)NCC(=O)Nc2c(I)c(C(=O)O)c(I)c(C(=O)NCCO)c2I)c(I)c(N(C)C(C)=O)c1I` was tested, and the Potency was “inactive”.
For `CC1CC(O)CC(C)(C)C1` (stereo not drawn), the Potency was “inactive”.
`C=Cc1ccc(S(=O)(=O)O)cc1` was tested, and the Potency was “inactive”.
With `OCC1(CO)COC(C(Cl)(Cl)Cl)OC1` the Potency was “inactive”.
With `CC(C)(C)CC(C)(C)c1cc(Cc2cc(C(C)(C)CC(C)(C)C)cc(-n3nc4ccccc4n3)c2O)c(O)c(-n2nc3ccccc3n2)c1` the Potency was “inactive”.
For `O=C(O)c1ccc(OCCn2ccnc2)cc1`, the Potency was “inactive”.
For `CC(C)c1ncc([N+](=O)[O-])n1C`, the Potency was “inactive”.
For `CN1c2c(nc(N)[nH]c2=O)NCC1CNc1ccc(C(=O)NC(CCC(=O)O)C(=O)O)cc1` (stereo not drawn), the Potency was “inactive”.
For `N=C(N)n1cccn1`, the Potency was “inactive”.
For `N[C@H](CC(=O)O)C(=O)O`, the Potency was “inactive”.
For `NCC(O)CC(=O)O` (stereo not drawn), the Potency was “inactive”.
For `CCN(CC)C(=O)c1cccnc1`, the Potency was “inactive”.
In the case of `CCOC(C)OCC`, the Potency is reported as “inactive”.
For `FCOC(C(F)(F)F)C(F)(F)F`, the Potency was “inactive”.
For `CN[C@@H]1[C@H](O[C@H]2[C@H](O[C@H]3[C@H](O)[C@@H](O)[C@H](N=C(N)N)[C@@H](O)[C@@H]3N=C(N)N)O[C@@H](C)[C@]2(O)C=O)O[C@@H](CO)[C@H](O)[C@H]1O`, the Potency was “inactive”.
For `CC(C)[C@@H](N)C(=O)O`, the Potency was “inactive”.
With `O=C(O)COc1ccc(CCNS(=O)(=O)c2ccccc2)s1` the Potency was “inactive”.
In the case of `CC(=O)Nc1ccc(OC(=O)c2ccccc2O)cc1`, the Potency is reported as “inactive”.
`CC(C)O` was tested, and the Potency was “inactive”.
`C=CC[C@@H]1/C=C(\C)C[C@H](C)C[C@H](OC)[C@H]2O[C@@](O)(C(=O)C(=O)N3CCCC[C@H]3C(=O)O[C@H](/C(C)=C/[C@@H]3CC[C@@H](O)[C@H](OC)C3)[C@H](C)[C@@H](O)CC1=O)[C@H](C)C[C@@H]2OC` was tested, and the Potency was 4780 nM (active).
In the case of `Cc1cc(=O)c(C(=O)N[C@@H](C(=O)N[C@@H]2C(=O)N3C(C(=O)O)=C(CSc4nnnn4C)CS[C@H]23)c2ccc(O)cc2)c[nH]1`, the Potency is reported as “inactive”.
